Results on 34 molecules are retold here after PubChem BioAssay AID2069 (Sanford-Burnham Center for Chemical Genomics, 2009).

Among all 1,200 compounds or so, about 210 (18%) were called active. Cut-off read from the data, not from the text of the source: active = inhibition above about 30%; inactive = the rest. Only a sample is shown.

The nature of this assay: fluorescence readout artefact check – biochemical, HTRF, uHTS, artefact control for SUMOylation inhibitor project, confirmation (AID 2069). Particulars: HTRF interference counterscreen, at 35 µM, stronger effect = higher value. For orientation: Time-resolved FRET reads energy transfer from a long-lived donor to a nearby acceptor.
Broadly, the inhibition is the change of the read-out against control, counted positive when it falls. For the molecule `O=Cc1cn(-c2ccccc2)nc1-c1cc2cc(O)ccc2oc1=O`, the inhibition is 11.8% (inactive).

For `CCOC(=O)CCc1c(C)c(C#N)c2[nH]c3ccccc3n2c1=O`, the inhibition was 2.5% (inactive).

Turning to `O=C1C2C3C=CC(C3)C2C(=O)N1CNc1ccc(O)cc1` (centres undefined), the inhibition was -8.05% (inactive).

As for `Cc1ccc(-c2nn(-c3ccccc3)cc2/C=C2\SC(=S)N(CCCCCC(=O)O)C2=O)o1`, the inhibition is 37% (active).

Turning to `Nc1ccc2nc(-c3ccccc3)sc2c1`, the inhibition is 66% (active).

Consider `COc1ccccc1C(=O)Nc1sc2c(c1C(=O)NCc1ccco1)CCCC2`, for which the inhibition was 33.8% (active).

`CC(=O)Nc1ccc(-c2nc3ccc(NC(C)=O)cc3o2)cc1`: the inhibition is 40.8% (active).

In the case of `OC(COc1ccccc1)CSc1ncn[nH]1` (centres undefined), the inhibition was 14.6% (inactive).

On to `CCOc1cc(CNc2ccccc2SC)ccc1O`, for which the inhibition is -6.3% (inactive).

For the molecule `CN(CCO)c1nc(N)c2c(N)nc3c(c2c1C#N)CC(=O)N3C1CCCC1`, the inhibition is 43.9% (active).

With `CCOc1ccc(NC(=O)c2ccc(NC(=O)c3ccc(CN4CCOCC4)cc3)cc2)cc1`, the inhibition was 5.55% (inactive).

Take `O=C(N=Nc1c(O)n(Cc2ccccc2)c2ccccc12)c1cc2ccccc2cc1O`: the inhibition was 10.8% (inactive).

Take `CCOc1ccc(C2Nc3cccc4cccc(c34)N2)cc1OC`: the inhibition is -29.6% (inactive).

Consider `Oc1ccc(C2Nc3cccc4cccc(c34)N2)c(O)c1`, for which the inhibition is -3.25% (inactive).

In the case of `Cc1[nH][nH]c(=O)c1C(c1ccc(-c2ccccc2C(=O)O)o1)c1c(C)[nH][nH]c1=O`, the inhibition is 9.65% (inactive).

As to `CCN(CC)S(=O)(=O)c1ccc(O)c(NC(=O)c2cc(-c3cc(OC)c(OC)c(OC)c3)nc3ccccc23)c1`, the inhibition is 16.9% (inactive).

For the molecule `COc1c(C)oc2cc(O)ccc2c1=O`, the inhibition was 41% (active).

On to `COc1ccccc1/C=C/C=c1\sc2nc(=O)c(Cc3ccccc3)nn2c1=O`, for which the inhibition was 0.1% (inactive).

On to `CCCCCCCC(=O)Nc1ccc(C(=O)N/N=C/c2cccc([N+](=O)[O-])c2)cc1`, for which the inhibition is -8.25% (inactive).

As for `COc1cccc(NC(=O)Nc2nnc(-c3ccccc3SCc3ccccc3)s2)c1`, the inhibition is 2.35% (inactive).

On to `Cc1ccc(/C=c2\sc3nc(-c4ccco4)nn3c2=O)o1`, for which the inhibition is -1.1% (inactive).

As for `CCC(=O)OCCNc1cc(Sc2nc3ccccc3s2)c2nonc2c1[N+](=O)[O-]`, the inhibition is 1.05% (inactive).

For the molecule `CC(=O)c1ccc2cccc3c2c1N=CN3C`, the inhibition was -3.4% (inactive).

Take `CN(C)S(=O)(=O)c1cccc(-c2nn(-c3ccccc3)cc2/C=C2\SC(=S)NC2=O)c1`: the inhibition was -4% (inactive).

As for `COc1ccc(-n2c3nc4ccccc4nc3c3c(=N)oc(C)nc32)cc1`, the inhibition was -1.2% (inactive).

As for `COc1ccccc1NC(=O)Cn1nc(C)n2cccc2c1=O`, the inhibition is -4.55% (inactive).

Turning to `O=c1cc2c(=O)oc3cc(O)c(O)oc3c2c(O)c1O`, the inhibition was -3.8% (inactive).

As to `COc1cc2c(cc1OC)-c1cc3ccc4c(c3c[n+]1CC2)OCO4`, the inhibition is 24.4% (inactive).

In the case of `S=c1[nH]nc(-c2cc(-c3ccco3)[nH]n2)n1-c1ccccc1Cl`, the inhibition was 0.75% (inactive).

`Nc1c(C(=O)NCc2ccco2)c2nc3ccccc3nc2n1CCc1ccccc1`: the inhibition was 11% (inactive).

For `NCCSc1c(-c2ccccc2)[nH]c2ccccc12`, the inhibition was 0.7% (inactive).

As to `O=C(/C=C\c1ccco1)c1ccc(NC(=O)c2ccco2)cc1`, the inhibition is 0.2% (inactive).

Regarding `CCCCC(=O)NC(c1ccccc1Cl)c1ccc2cccnc2c1O` (centres undefined), the inhibition was -42.6% (inactive).

As to `C=CCOc1c(Br)cc(/C=C2\SC(=Nc3ccccc3)NC2=O)cc1OC`, the inhibition is 9.1% (inactive).
